Laboratory results: PubChem BioAssay AID492948 (National Center for Advancing Translational Sciences (NCATS), 2010)
Inconclusive results are not listed. Unmarked numbers belong to inactive results. Activity calls are given as the source filed them. The call rests on the fitted dose curve; in most records, active means well fitted activation curve with a large enough effect; inconclusive means small, poorly fitted or top-dose-only effect; inactive means no such curve, though single readings can be large or run the other way.

Test: qHTS Assay for Agonists of the Relaxin Receptor RXFP1: V1B Hit Validation;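 further: counter-screen in HEK293 cells expressing V1B rather than RXFP1 for selectivity; nearly all actives have a fitted effect of over 65% in size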;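 on activation: cAMP accumulation with PDE4 inhibitor Ro 20-1724 present during compound exposure; 0% = buffer alone basal and 100% = 29 nM porcine relaxin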
Details: HEK293 V1B cells, cAMP TR-FRET, 30 min; series mostly up to 115 µM; activation: at the top concentration
Method in brief: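 cAMP accumulation, read by TR-FRET competition after lysis, in V1B-expressing HEK293 cells given compound for 30 min at 37C with Ro 20174 present. Responses scaled between buffer basal and 29 nM porcine relaxin; Hill-equation EC50.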
Potency means the concentration at half of the fitted maximal effect.

| SMILES | activation | Potency |
| --- | --- | --- |
| Cc1ccc(C(=O)Nc2ccccc2C(N)=O)o1 | 4.86% [at 127 µM] | – |
| COC(=O)[C@@H]1C[C@@]2(O)[C@H](O)[C@H](O)[C@H](O)C[C@H]2N1Cc1cc(F)ccc1F | 3.86% | – |
| CC(C)n1c(SCC(=O)N2CCN(C(=O)c3ccco3)CC2)nc2c1c(=O)n(C)c(=O)n2C | – | 6.9 µM (active) |
| CC(C)n1cnc2c(N(C)c3cccc(Cl)c3)nc(N(CCO)CCO)nc21 | -3.24% | – |
| CCN(CC)S(=O)(=O)c1ccc(N2CCOCC2)c(NC(=O)c2cccc(C#N)c2)c1 | – | 47.3 µM (active) |
| O=C(Nc1ccccc1C(=O)N1CCNCC1)c1ccco1 | -5.42% [at 127 µM] | – |
| O=C(Nc1ccccc1)c1ccccc1NC(=O)C1CCCCC1 | -0.678% [at 127 µM] | – |
| Cc1cc(C)c(NC(=O)CS(=O)CC(=O)Nc2ccc(F)cc2F)c(C)c1 (configuration not stated) | 3.65% | – |
| CCN(CC)S(=O)(=O)c1ccc2c(c1)N(CC(=O)Nc1cccnc1Cl)C(=O)CO2 | – | 17.3 µM (active) |
| Nc1c(Cl)cc(-c2[nH]c3cc(C(=O)NCCO)ccc3c(=O)c2O)cc1Cl | – | 34.6 µM (active) |
| COc1ccccc1NC(=O)CCCc1nnc2n(C)c(=O)c3sccc3n12 | – | 13.8 µM (active) |
| CN(C)S(=O)(=O)c1cccc(COc2ncnc3c(Cl)cc(Cl)cc23)c1 | – | 27.5 µM (active) |
| COC(=O)c1sc(N2C(=O)C(O)=C(C(=O)c3ccc(C)o3)C2c2ccc(F)cc2)nc1C (configuration not stated) | – | 2.75 µM (active) |
| COC(=O)c1cc(CN2C(=O)c3ccccc3C2=O)c(O)c([N+](=O)[O-])c1 | – | 30.9 µM (active) |
| Cc1cccn2c(=O)c(/C=C3\SC(=S)NC3=O)c(NCCCN3CCOCC3)nc12 | – | 4.35 µM (active) |
| CC1(C)Cc2c(sc3c2c2ncnn2c2nnc(SCC(=O)NCc4ccco4)n32)CO1 | – | 6.91 µM (active) |
| CN(C)CCCn1c(SCC(=O)Nc2nc(-c3cccc(Br)c3)cs2)nc2ccccc2c1=O | -2.35% | – |
| Cn1c2ccccc2c2nnc(SCC(=O)Nc3cccc(C(=O)O)c3)nc21 | – | 21.9 µM (active) |
| CCN(CC)c1ccc(S(=O)(=O)N2CCOCC2)cc1NC(=O)CSc1nncn1C | – | 12.3 µM (active) |

| SMILES | activation | Potency |
| --- | --- | --- |
| CCOP1(=O)OCC2OC(n3cnc4c(N)ncnc43)C(O)C2O1 (configuration not stated) | – | 12.3 µM (active) |
| CCC(Sc1ccc2nnc(-c3cccnc3)n2n1)C(=O)OC (configuration not stated) | – | 19.4 µM (active) |
| CCOC(=O)CNC(=O)CSc1nc2c(C)cccc2cc1CC | – | 17.3 µM (active) |
| Brc1ccc(-c2nn3c(-c4ccco4)nnc3s2)o1 | – | 13.8 µM (active) |
| O=C(Nc1cccc(C(F)(F)F)c1)c1ccccc1NC(=O)C1CCCCC1 | – | inactive |
| N#Cc1c(N)nc(SCC(=O)C23CC4CC(CC(C4)C2)C3)c(C#N)c1-c1ccc(Cl)cc1 | – | 12.3 µM (active) |
| Cc1cc(C)nc(NS(=O)(=O)c2ccc(N3C(=O)c4ccccc4C3=O)cc2)n1 | – | 29.8 µM (active) |
| CCN(c1ccccc1)S(=O)(=O)c1ccc(OC)c(NC(=O)C2CC(=O)N(Cc3ccccc3)C2)c1 (configuration not stated) | -0.441% | – |
| Cc1cc(C)nc(NS(=O)(=O)c2ccc(NC(=O)c3nn(-c4ccccc4)ccc3=O)cc2)n1 | – | 15.5 µM (active) |
| COC(=O)c1nc2ccc(N3CCOCC3)cc2c(C)c1C(=O)OC | – | 34.6 µM (active) |
| CC(C)c1ccccc1NC(=O)c1ccccc1NC(=O)C1CCCCC1 | 8.65% [at 127 µM] | – |
| CCC1(C)Cc2c(sc3c2c2ncnn2c2nnc(SCC(=O)NCc4ccco4)n32)CO1 (configuration not stated) | – | 13.8 µM (active) |
| c1ccc(-c2nnc(-c3ccccn3)c(-c3ccccn3)n2)nc1 | -1.59% | – |
| Nc1ncnc2c1ncn2[C@@H]1O[C@H](COS(=O)(=O)O)[C@@H](O)[C@H]1O | – | 6.9 µM (active) |
| COc1ccc(NC(=O)CCCc2nnc3n(C)c(=O)c4sccc4n23)cc1 | – | 43.6 µM (active) |
| COc1ccc(Nc2ncc(C#N)c(N)n2)c(OC)c1 | -2.08% | – |
| Cc1ccc(-n2c(=S)[nH]c3sc4c(c3c2=O)CCC4)cc1 | – | 6.15 µM (active) |
| CCC(Sc1ccc2nnc(-c3cccnc3)n2n1)C(=O)O (configuration not stated) | – | 17.3 µM (active) |
